nsP2pro primary: CHIKV nsP2 protease inhibition, primary qHTS. FRET peptide cleavage, nsP2pro, fluorescence 1 h. Potency, µM (titrated, usually from 24.9 µM), hits mostly inhibitors. 1.1% of 31,000 active. AID 1964107; further: nearly all actives have a fitted effect of over 60% in size
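Recombinant nsP2pro (150 nM) was preincubated with compound 15 min at room temperature in 10 mM Tris-HCl pH 8.0, 0.01% Tween 20. Peptide 2 FRET substrate (2.5 uM) was then added and fluorescence read after 1 h. Seven-point series, up to 25 uM.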
CHIKV nsP2 cell: secondary cell-based test for CHIKV nsP2 protease inhibitors. shares compounds with nsP2pro primary. cell-based CHIKV nsP2 protease reporter assay. Potency, µM (titrated, usually from 51.1 µM), actives largely listed as inhibitors. 10% of 450 active; further: nearly all actives have a fitted effect of over 70% in size
Target sequence (Q8JUX6 220-798 limits assumed): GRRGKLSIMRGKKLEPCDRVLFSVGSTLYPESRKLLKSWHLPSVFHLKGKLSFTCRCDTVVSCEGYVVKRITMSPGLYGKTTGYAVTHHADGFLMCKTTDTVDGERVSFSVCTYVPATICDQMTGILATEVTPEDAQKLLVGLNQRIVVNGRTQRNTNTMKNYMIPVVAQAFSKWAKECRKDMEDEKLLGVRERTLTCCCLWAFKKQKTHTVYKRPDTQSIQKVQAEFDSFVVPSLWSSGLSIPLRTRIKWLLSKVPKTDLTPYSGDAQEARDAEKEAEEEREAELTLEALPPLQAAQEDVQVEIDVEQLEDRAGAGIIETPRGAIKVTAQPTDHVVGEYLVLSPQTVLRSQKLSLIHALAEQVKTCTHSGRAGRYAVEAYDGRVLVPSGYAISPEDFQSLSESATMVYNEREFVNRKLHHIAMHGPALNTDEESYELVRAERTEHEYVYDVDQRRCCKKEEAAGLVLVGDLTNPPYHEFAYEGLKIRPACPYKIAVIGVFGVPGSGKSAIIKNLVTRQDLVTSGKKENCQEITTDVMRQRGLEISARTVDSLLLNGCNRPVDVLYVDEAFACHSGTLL
NSP2 full ctr: full-length CHIKV NSP2 protease inhibition, selectivity; shares compounds with nsP2pro primary; Full-length CHIKV NSP2 protease enzymatic counterscreen; Potency, µM (doses to about 50.7 µM), hits mostly inhibitors; 39% of 410 active; AID 1964101; further: nearly all actives have a fitted effect of over 65% in size
Furin counter: human furin inhibition, counterscreen for nsP2pro inhibitors; Recombinant human furin enzymatic counterscreen, fluorogenic substrate; shares compounds with nsP2pro primary; AID 1964102; 6% of 410 active; Potency, µM (doses to about 50.6 µM), hits mostly inhibitors
nsP2 NS23 pep: nsP2pro inhibition on native NS2/3 peptide substrate. shares compounds with nsP2pro primary. Purified CHIKV nsP2 protease, endogenous NS2/3 peptide cleavage. Potency, µM (top dose mostly 51 µM), most hits filed as inhibitors. 34% of 410 active. AID 1964103; further: nearly all actives have a fitted effect of over 55% in size
Papain cs: inhibits papain in a CHIKV nsP2 protease selectivity counterscreen; 5% of 410 active; purified papain protease activity, enzymatic inhibition; shares compounds with nsP2pro primary; Potency, µM (series often up to 51 µM), actives largely listed as inhibitors
nsP2pro conf qHTS: CHIKV nsP2 protease inhibition, confirmatory qHTS; shares compounds with nsP2pro primary; CHIKV nsP2 protease enzymatic activity, qHTS; Potency, µM (titrated, usually from 25.5 µM), hits mostly inhibitors; 43% of 410 active; further: nearly all actives have a fitted effect of over 75% in size
HCV NS3 counter: selectivity counter-screen for CHIKV nsP2 protease inhibitors: HCV NS3/4A; shares compounds with nsP2pro primary; HCV NS3/4A protease biochemical counterscreen; Potency, µM (doses to about 50.9 µM), actives largely listed as inhibitors; 20% of 410 active; AID 1964106; further: nearly all actives have a fitted effect of over 55% in size
Large screens that a line does not name were inactive (follow-up assays come after a bar, where shown); ! = a repeat was not active. The sample as a whole holds a higher share of hits than the screen did. The call rests on the fitted dose curve.

CN1CCc2cc3c(cc2C1C1OC(=O)c2c1ccc1c2OCO1)OCO3 (centres undefined)	none
Cc1ccccc1CNC(=O)c1ccc(-c2nc(CS(=O)(=O)c3ccccc3)c(C)o2)cc1	none
Brc1ccc(-c2ccc(C3Nc4cccc5cccc(c45)N3)o2)cc1	none
COc1cc(F)c(S(=O)(=O)Nc2c(C)n(C)n(-c3ccccc3)c2=O)cc1OC	none
O=c1[nH]c2ccc(S(=O)(=O)Nc3cc(Cl)ccc3O)cc2o1	none
CCOC(=O)Cc1ccc(NC(=O)Nc2cccc(OCc3cc(=O)n4cc(C)ccc4n3)c2)cc1	none
c1c(C2CC2)nnn1C1CNC1	nsP2pro primary 8.9µM | CHIKV nsP2 cell inactive | NSP2 full ctr inactive | Furin counter inactive | nsP2 NS23 pep inconclusive | Papain cs inactive | nsP2pro conf qHTS inconclusive | HCV NS3 counter inconclusive
Cc1ccc2nc(-c3c[nH]c4ccccc34)c(Nc3ccc(F)cc3)n2c1	none
CCN(CC)C(=O)[C@@H]1CCC[C@@H](NC(=O)c2ccc(Cl)cc2)CN(C)C(=O)C1	none
CC(=O)c1c(C)nn(CCC(=O)N2CCC3(CC2)[C@H](O)C[C@@H]3O)c1C	none
O=C1c2ccccc2NC(c2ccc(-c3cccs3)o2)N1O (centres undefined)	nsP2pro primary 5.62µM | CHIKV nsP2 cell inactive | NSP2 full ctr inactive | Furin counter inactive | nsP2 NS23 pep inactive | Papain cs inactive | nsP2pro conf qHTS inactive | HCV NS3 counter inactive
COc1ccc(N(C(=O)c2ccccc2C)S(=O)(=O)c2ccc(Cl)cc2)cc1	none
O=C(Cn1c(=O)n(-c2ccccc2)c(=O)c2ccc(C(=O)NCc3ccc4c(c3)OCO4)cc21)Nc1ccc(Br)cc1	none
COc1cccc2c1C(=O)c1c(O)c3c(c(O)c1C2=O)C[C@@](O)(C(=O)CO)CC3OC1CC(N2CCOC(OC)C2)C(O)C(C)O1 (some centres undefined)	none
Cn1nnnc1Sc1ncnc2scc(-c3ccc(C#N)cc3)c12	none
CC(=O)N1CCN(c2nc(-c3ccc(Br)cc3)cs2)CC1	none
CC(=O)OC(CSC1CCC(=O)OC(C)CCC(=O)C1)C(=O)O (centres undefined)	nsP2pro primary inconclusive | CHIKV nsP2 cell inactive | NSP2 full ctr inactive | Furin counter inactive | nsP2 NS23 pep inactive | Papain cs inactive | nsP2pro conf qHTS inconclusive | HCV NS3 counter inconclusive
COC(=O)c1c(NC(=O)CCCOc2cccc(C)c2)sc2c1CCC(C)C2 (centres undefined)	none
Nc1c(C(=O)Nc2cccc(Cl)c2)sc2nc3c(cc12)CN(Cc1ccccc1)CC3	none
CC(=O)c1ccc(N2CCN(S(=O)(=O)c3ccc4c(c3)C(Cl)(Cl)C(=O)N4)CC2)cc1	none
O=C(NCc1ccco1)c1ccc2c(c1)N(Cc1cccc(Cl)c1)C(=O)c1ccccc1S2=O (centres undefined)	none
O=C(O)[C@@H]1CCCCN1	none
CCN1CCN(c2ncc3c(n2)CCN(Cc2ccc(Br)s2)C3)CC1	none
CC(C)c1cc2c(c(O)c1O)[C@@]13CCCC(C)(C)C1[C@@H](O)[C@@H]2OC3=O (some centres undefined)	nsP2pro primary 6.1µM | CHIKV nsP2 cell inactive | NSP2 full ctr inconclusive | Furin counter inactive | nsP2 NS23 pep inconclusive | Papain cs inactive | nsP2pro conf qHTS 6.2µM | HCV NS3 counter inactive
COc1ccc(C(=O)Nc2nnc(-c3ccco3)o2)cc1OC	none
CCN1CCN(C(=O)C2CCc3nnc(CNC(C)=O)n32)CC1 (centres undefined)	none
CCNC(=O)N1C[C@@H](F)[C@@H](OCc2nc3ccc(F)cc3[nH]2)C1	none
O=C(O)C(Cl)Cl	none
Cc1cnn(-c2cc(N3CCC(n4cc(C5CCCC5)nn4)CC3)ncn2)c1	none
COc1ccccc1NC(=O)C1=C(C)Nc2ncnn2C1c1ccc[nH]1 (centres undefined)	nsP2pro primary 8.91µM | CHIKV nsP2 cell inactive
Cc1ccc(C(=O)N2CCC(N3C(=O)CCC3C(=O)NCc3cccnc3)CC2)cc1F (centres undefined)	none
O[C@@H]1CO[C@H]2[C@@H]1OC[C@@H]2n1nnnc1Sc1ncccn1	none
O=c1n(CC2CC2)c2cccnc2n1[C@H]1CCCN(S(=O)(=O)c2cccnc2)C1	none
COc1ccc(C(=O)Nc2cnc(-c3ccc(Cl)cc3)nc2)cc1	none
CN(C)[C@@H]1CN(C(=O)c2cc3ccccc3[nH]2)CC[C@@H]1CO	none
CCCCS(=O)(=O)N1CC(F)(F)C[C@H]1c1nnc(C)o1	none
COc1ccc(CN(C(=O)COc2ccccc2OC)C2CCS(=O)(=O)C2)cc1 (centres undefined)	none
Cc1cccc(Nc2ccccc2C(=O)O)c1C	none
Cc1cccc(NC(=O)N[C@H]2CN(C)c3ccccc3C(c3ccccc3)=N2)c1	nsP2pro primary inconclusive | CHIKV nsP2 cell inactive | NSP2 full ctr inconclusive | Furin counter inactive | nsP2 NS23 pep inconclusive | Papain cs inactive | nsP2pro conf qHTS inconclusive | HCV NS3 counter inactive
Cc1cc2c(s1)c1cnn(Cc3ccc(-c4ccccc4)cc3)c(=O)c1n2C	none
CCCCNC(=O)c1cccc(-c2cc(N3CCN(C)CC3)nc(N)n2)c1	none
O=[N+]([O-])c1ccc(S(=O)(=O)c2ccc(Cl)cc2)nc1	nsP2pro primary 0.32µM | CHIKV nsP2 cell 2.1µM | NSP2 full ctr 0.73µM | Furin counter 16µM | nsP2 NS23 pep 1.8µM | Papain cs inactive | nsP2pro conf qHTS 0.45µM | HCV NS3 counter 5.2µM
COc1cc(CCO)ccc1O[C@@H]1O[C@H](CO)[C@@H](O)[C@H](O)[C@H]1O	nsP2pro primary inconclusive | CHIKV nsP2 cell inactive | NSP2 full ctr inactive | Furin counter inactive | nsP2 NS23 pep inactive | Papain cs inactive | nsP2pro conf qHTS inconclusive | HCV NS3 counter inactive
Cc1cccc(NC(=O)CSc2cc(C)c3ccccc3n2)c1	none
Cc1cc(C)cc(N2CCN(C(=S)Nc3cc(C)cc(C)n3)CC2)c1	none
